In paper PMC4552634, “A New Set of Chemical Starting Points with Plasmodium falciparum Transmission-Blocking Potential for Antimalarial Drug Discovery” (PLoS ONE, 2015):
The whole screen tested about 13,000 compounds, of which about 3,200 (25%) showed an effect of 50% or more. Some of the results follow.

System: P. falciparum stage V gametocytes
Set-up: BacTiter-Glo ATP luminescence viability of purified stage V gametocytes in 384-well plates, per cent inhibition versus DMSO
Settings: 48 h, 5 µM; inhibitor

SMILES | % Inhibition [%]
CCn1c(-c2nc(-c3ccc4c(c3)OCO4)cnc2N)nc2cnccc21 [TCMDC-135178] | 6.285
CC(Oc1ccc(Cl)cc1)C(=O)Nc1cc(C(F)(F)F)ccc1N1CCOCC1 (stereo not shown) [TCMDC-125311] | 3.686
CCN1CCC(N(Cc2ccc(-c3ccc(Cl)cc3)cc2)C(=O)Cn2c(CCc3cccc(F)c3F)cc(=O)c3ccccc32)CC1 [TCMDC-141358] | 109.7
O=[N+]([O-])c1cccc(CNCC2CCN(Cc3ccc(C(F)(F)F)cc3)CC2)c1 [TCMDC-141209] | 21.63
Cc1ccc(F)c(OC2CCN(c3ccc(C(=O)NC4CC4)cn3)CC2)c1 [TCMDC-134036] | 27.07
O=C(N[C@H]1CCN(Cc2ccc(OCCN3CCNCC3)c(Br)c2)C1)c1ccc(Cl)c(Cl)c1 [TCMDC-140284] | 61.32
Cc1[nH]c(CNCCCNc2cc(=O)c3ccccc3[nH]2)c(Br)c1Br [TCMDC-139780] | -12
Nc1nc(N)c2c(ccc3c2ccn3CCCCO)n1 [TCMDC-137959] | 31.47
COc1cc(NC(=O)/C=C/c2cc(F)cc(F)c2F)cc(OCCN2CCC(O)(c3ccccc3)CC2)c1 [TCMDC-140936] | -10.33
OCC(CO)(CO)NCc1ccc2c3c(cccc13)-c1ccccc1-2 [TCMDC-137877] | -8.777
c1cc(CN2CCN(CCN3CCOCC3)CC2)cc(-c2ccc(-c3nc4ccccc4[nH]3)cc2)c1 [TCMDC-133939] | -22.81
COc1cccc2c(NCCNc3ccnc4c(OC)cccc34)ccnc12 [TCMDC-137880] | 30.12
Cc1cccc2[nH]c(-c3ccc(-c4ccc(NC(=O)Nc5ccc(F)c(F)c5F)cc4)cc3)nc12 [TCMDC-133232] | 3.128
O=C(Nc1ccc(OC2CCN(Cc3ccc(F)cc3)C2)c(Cl)c1)c1ccccc1 (stereo not shown) [TCMDC-133762] | 42.11
CC(C)(C)CC(C)(C)c1ccc(O)c(CNC2CCCCC2)c1 [TCMDC-137604] | 41.75
Cc1nc(N)nc(N)c1-c1ccc(Br)c([N+](=O)[O-])c1 [TCMDC-138071] | 1.652
Cc1cc(NC2CCN(CC3CCCCC3)C2)nc(Nc2ccc(Cl)cc2)n1 (stereo not shown) [TCMDC-137018] | 51.98
CCN(CC)CCNC(=O)c1ccc(NC(=O)c2cn(-c3ccccc3)nc2-c2cccs2)cc1 [TCMDC-124032] | 29.35
COc1ccccc1CNc1ncc(-c2ccsc2)c(-c2nccs2)n1 [TCMDC-125376] | 13.46
CC(C)C[C@H]1C(=O)N[C@H](C2Cc3ccccc3C2)C(=O)N1[C@@H](C(=O)Nc1ccccc1OCc1ccccc1)c1ccc(F)cc1F [TCMDC-138775] | -10.16
Cn1cncc1C(=O)Nc1cccc(-c2cccc(-c3nc4ccccc4[nH]3)c2)c1 [TCMDC-137054] | 26.78

SMILES | % Inhibition [%]
CN(c1ccccc1)c1ccnc(/N=C(\N)Nc2ccc(Cl)cc2)n1 [TCMDC-138941] | 49.31
CN(C)c1cccc(-c2cnc3ccc(NCc4cccc(Cl)c4)nn23)c1 [TCMDC-136673] | 81.33
COc1ccc(-c2cccc(NC(=O)c3ccc(C#N)cc3)c2)cc1CNC(C)C [TCMDC-132610] | 13.1
CC[C@H]1CN2CC[C@@H]1C[C@H]2[C@H](O)c1cc(N2CCC(O)CC2)nc2ccc(OC)cc12 [TCMDC-141415] | 17.87
O=[N+]([O-])c1ccc(Oc2ccccc2CNCC2CCN(CC3CCCCC3)CC2)cc1 [TCMDC-141414] | 46.86
CS(=O)(=O)NCCCNCc1cccc(-c2cccc(-c3nc4cc(C(F)(F)F)ccc4[nH]3)c2)c1.O=C(O)C(F)(F)F [TCMDC-133086] | -10.1
CN1CCCN(Cc2cccc(-c3ccc(CNC(=O)c4cccc(Cl)c4)c(F)c3)c2)CC1 [TCMDC-133370] | 8.787
COc1ccc(Nc2nc(N)c3cc(OC)c(OC)cc3n2)cc1OC.Cl [TCMDC-131881] | -0.9625
CN1CCN(c2cc(-c3ccncc3)nc(-c3cccnc3)n2)CC1 [TCMDC-125596] | 38.53
Cc1cccc(C)c1OC(=O)C(C)C(O)C1(Sc2ccccc2)CCN(C)CC1 (stereo not drawn) [TCMDC-132104] | 17.64
O=C(NCCCCN1CCC(O)(c2ccc(Cl)cc2)CC1)c1ccc(Br)cc1 [TCMDC-131982] | -5.43
CC(C)NCC(=O)Nc1cccc(C(=O)Nc2cccc(C(F)(F)F)c2)c1 [TCMDC-124878] | 70.58
COC(=O)c1ccc(NC(=O)c2ccc(CCN3CCC(c4nc(COCC(F)(F)F)c(-c5ccc(F)cc5)o4)CC3)cc2)cc1 [TCMDC-138133] | -17.07
O=C(Nc1ccc(OC2CCN(Cc3ccc(F)cc3)CC2)c(Cl)c1)c1ccc(F)cc1 [TCMDC-133752] | 7.555
c1ccc(COc2ccc(Nc3ncnc4cnc(-c5ccc(CNc6cccnc6)o5)cc34)cc2)cc1 [TCMDC-137776] | 19.44
Cc1cccc2[nH]c(-c3cccc(-c4ccc(NC(=O)CS(C)(=O)=O)cc4)c3)nc12 [TCMDC-136851] | -1.399
CCCNC(=O)Nc1cc2cc(-c3cccc(CN4CCCCC4)c3)ccc2n2c(C)nnc12 [TCMDC-136740] | 104.3
Oc1ccc(-c2ccccc2)cc1CNC1CCCCC1 [TCMDC-137603] | -11.44
Cc1[nH]c2ccccc2c1C1=CCN(CCCCC2(C)C(=O)Nc3cccc(F)c32)CC1 (stereo not shown) [TCMDC-140942] | 52.59
Cc1nnc2c(NC(=O)NC3CCCC3)cc3cc(-c4ccc(CN5CCN(C)CC5)cc4)ccc3n12 [TCMDC-136717] | 93.03
N#Cc1ccccc1C1CCN(C2CCC(Nc3cc(-c4cccnc4)ccn3)CC2)CC1 (stereo not shown) [TCMDC-134834] | -2.713

SMILES | % Inhibition [%]
COC(=O)c1cc2cccc(NC[C@@H](C)NC[C@H](O)c3cccc(Cl)c3)c2[nH]1 [TCMDC-137770] | 45
COc1cc2c(cc1N1CC(C)NC(C)C1)N(C(=O)c1ccc(-c3ccc(-c4ncc[nH]4)cc3C)cc1)CC2 (stereo not shown) [TCMDC-141160] | 13.02
COc1cc(Nc2ccnc3cc(-c4ccncc4)ccc23)cc(OC)c1OC [TCMDC-138293] | -25.86
CCN1CCC(N2CCC(n3c(C)nc4cc(C(F)(F)F)ccc43)CC2)CC1 [TCMDC-124671] | 0.4186
COc1cc2nc(N3CCC(CNC(=O)c4ccc(-c5ccc(C(=O)N(C)C)cc5)cc4)CC3)nc(N)c2cc1OC [TCMDC-138719] | 58.63
c1ccc(Oc2ccc(Nc3ccnc4cc(-c5cccc(CNCCN6CCOCC6)c5)ccc34)cc2)cc1 [TCMDC-138474] | 52.49
O=C(Nc1cccc(C(F)(F)F)c1)NC1CCN(c2ccnc3ccccc23)C1 (stereo not shown) [TCMDC-133579] | -23.57
O=C(Nc1ccc(C(=O)OCC2CCCN3CCCCC23)cc1)c1ccc(Cl)c(Cl)c1 (stereo not shown) [TCMDC-124027] | 3.603
c1ccc2c(NCCCCCCNc3ccnc4ccccc34)ccnc2c1 [TCMDC-137913] | 91.15
COc1cc(Cc2cnc(N)nc2N)cc(OC)c1OCCCCC(=O)O [TCMDC-137352] | 14.26
COc1ccccc1CCNc1nc(C)cc(N[C@@H](Cc2ccccc2)C(=O)NCCc2ccccc2)n1 [TCMDC-134803] | 83.15
O=C(Nc1ccc(-c2cncc(NCCCN3CCCC3)c2)cc1)c1ccccc1 [TCMDC-133799] | 7.133
CC1CN(c2cnn(C/C=C/c3ccc(NC(=O)c4ccc([N+](=O)[O-])cc4)cc3)c(=O)c2Cl)CC(C)N1 (stereo not drawn) [TCMDC-132467] | 91.62
CC(C)CNCc1cccc(-c2ccc(CN(C(=O)NC3CCCCC3)C3CCN(Cc4ccccc4)CC3)cc2)c1 [TCMDC-140634] | 102.1
CC(C)Sc1nc2c(c(=O)n1CCc1ccccc1)C1(CCCCC1)Cc1ccccc1-2 [TCMDC-123894] | -24.8
Cc1cc(N[C@@H](Cc2ccccc2)C(=O)NC2CCCC2)nc(NCc2ccccc2C)n1 [TCMDC-134902] | -12.74
COc1ccc2[nH]c(C(=O)Nc3ccc4nc(-c5ccccc5)[nH]c4c3)cc2c1 [TCMDC-134305] | -25.97
COc1ccc(CN2CCC(NCc3ccc(C(F)(F)F)cc3)CC2)cc1 [TCMDC-141653] | 11.64
O=C(Nc1ccc(-c2nc3ccccc3[nH]2)cc1)c1ccc(S(=O)(=O)N2CCCCC2)cc1 [TCMDC-125834] | -22.63
